Source: PubChem BioAssay (EPA / NIEHS)
Records with an inconclusive call do not appear. Calls of active or inactive are those of the source. The calls were made as follows, unless noted: active = hit-call score of the fitted dose curve at least 0.9, where 1 is the maximum; inactive = score below 0.9.

Assays:
[1] = CCTE_Shafer_MEA_dev_firing_rate_mean: CCTE's Neural Network Formation Assay for Mean Firing Rate, Shafer Lab (AID 2284031)
Summary of the method: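 Read-out: spike count/recording length, averaged over active electrodes, then AUC across days 5, 7, 9, 12. Rat cortical cultures on MEA; continuous 12-day exposure, media and treatment renewed DIV 5, 9; DMSO baseline.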

[2] = CCTE_Shafer_MEA_dev_per_burst_spike_percent: CCTE's Neural Network Formation Assay for Percent of Spikes in a Burst, Shafer Lab (AID 2284032)
Summary of the method: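 Value is trapezoidal AUC over recordings on days 5, 7, 9 and 12 of the well-mean fraction of spikes falling in single-electrode bursts; rat cortical cultures exposed continuously from plating, treatment renewed DIV 5 and 9, fitted downward against DMSO.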

[3] = CCTE_Shafer_MEA_dev_burst_rate: CCTE's Neural Network Formation Assay for Burst Rate, Shafer Lab (AID 2284042)
Summary of the method: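 Developmental network assay measuring how 12-day exposure of rat cortical neuron cultures alters bursting on extracellular MEA recordings. Values are AUC of well-mean burst rate across four recording days, relative to DMSO vehicle.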

[4] = CCTE_Shafer_MEA_dev_bursting_electrodes_number: CCTE's Neural Network Formation Assay for Number of Bursting Electrodes, Shafer Lab (AID 2284043; active = hit-call score of the fitted dose curve at least 0.9, where 1 is the maximum)
Summary of the method: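 Counted: electrodes with burst rate ≥1 per 2 min in each well. Cells: primary rat cortex, 1.5 x 10^5/well, on 16-electrode MEA wells. Exposure: DIV 0–12, compound renewed DIV 5 and 9. Recording days 5, 7, 9, 12; AUC vs DMSO baseline.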

[5] = CCTE_Shafer_MEA_dev_per_burst_interspike_interval: CCTE's Neural Network Formation Assay for Burst Interspike Interval, Shafer Lab (AID 2284044)
Summary of the method: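 Readout is the average time between spikes inside single-electrode bursts, taken as a well mean across bursting electrodes. Cortical neurons from rat developed networks on MEA plates under continuous 12-day exposure; recordings on days 5, 7, 9 and 12 were integrated by trapezoidal AUC.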

[6] = CCTE_Shafer_MEA_dev_burst_duration_mean: CCTE's Neural Network Formation Assay for Mean Burst Duration, Shafer Lab (AID 2284045)
Summary of the method: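 Network-formation assay in primary rat cortical neurons; treatment spans twelve days of development. Mean burst duration per well is integrated by trapezoidal AUC and fitted in the loss-of-signal direction against DMSO baseline.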

[7] = CCTE_Shafer_MEA_dev_interburst_interval_mean: CCTE's Neural Network Formation Assay for Mean Interburst Interval, Shafer Lab (AID 2284046);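 also: well-mean interburst interval of bursting electrodes as AUC over four recording days; curve fitted for decrease in interburst interval relative to DMSO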
Summary of the method: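 Network formation assay in primary rat cortical cultures, exposed from DIV 0 to 12. Mean interburst interval per well, integrated as AUC over four recordings.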

[8] = CCTE_Shafer_MEA_dev_inter_network_spike_interval_mean: CCTE's Neural Network Formation Assay for Mean Inter-network Spike Interval, Shafer Lab (AID 2284047)
Summary of the method: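 Compound was given at plating to primary rat cortical neurons and renewed with full medium changes on DIV 5 and 9. Extracellular activity was recorded on days 5, 7, 9, 12; AUC values were fitted for loss relative to DMSO control.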

[9] = CCTE_Shafer_MEA_dev_network_spike_number: CCTE's Neural Network Formation Assay for Number of Network Spikes, Shafer Lab (AID 2284048)
Summary of the method: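 Extracellular recordings from 16-electrode wells track network formation in rat cortical cultures under continuous treatment from plating. The endpoint is network spike number, expressed as AUC across DIV 5–12 relative to DMSO vehicle.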

[10] = CCTE_Shafer_MEA_dev_network_spike_peak: CCTE's Neural Network Formation Assay for Mean Number of Electrodes in Network Spike, Shafer Lab (AID 2284049)
Summary of the method: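 Continuous 12-day exposure of rat cortical cultures, starting at plating, on MEA plates. Endpoint: electrodes participating in network-spike peaks, AUC across DIV 5–12, DMSO as negative control.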

[11] = CCTE_Shafer_MEA_dev_spike_duration_mean: CCTE's Neural Network Formation Assay for Mean Spike Duration, Shafer Lab (AID 2284051);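 also: mean network spike duration pooled as area under curve over DIV 5 to 12 recordings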
Summary of the method: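 With DMSO as baseline, loss of mean network spike duration was scored from extracellular recordings of rat cortical neurons on MEA plates. Exposure spanned plating to DIV 12; the four recording days were collapsed into one AUC value.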

[12] = CCTE_Shafer_MEA_dev_network_spike_duration_std: CCTE's Neural Network Formation Assay for Standard Deviation of Network Spike Duration, Shafer Lab (AID 2284052);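 also: area under curve of spike duration SD across recording days 5 to 12; hits are decreases in network spike duration SD versus DMSO vehicle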
Summary of the method: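 Developing networks of rat cortical neurons were exposed over twelve days in vitro on 48-well MEA plates. Trapezoidal AUC of recordings (DIV 5–12) was analysed for signal loss relative to DMSO vehicle.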

[13] = CCTE_Shafer_MEA_dev_per_network_spike_spike_number_mean: CCTE's Neural Network Formation Assay for Mean Number of Spikes in a Network Spike, Shafer Lab (AID 2284053)
Summary of the method: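 First, rat cortical cells (1.5 x 10^5/well) were seeded onto MEA wells; second, dosing began at plating and was refreshed on DIV 5 and 9; finally, network-spike spike counts across DIV 5–12 were summarized as AUC.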

[14] = CCTE_Shafer_MEA_dev_per_network_spike_spike_percent: CCTE's Neural Network Formation Assay for Percent of Spikes in a Network Spike, Shafer Lab (AID 2284054)
Summary of the method: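 Developing networks of rat cortical neurons are dosed at day 0 and recorded extracellularly four times up to day 12. The endpoint is the area under the curve of percent spikes in network spikes, fitted in the negative direction relative to DMSO.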

[15] = CCTE_Shafer_MEA_dev_correlation_coefficient_mean: CCTE's Neural Network Formation Assay for Mean Correlation Coefficient, Shafer Lab (AID 2284093)
Summary of the method: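 Extracellular firing from rat cortical networks on 48-well MEAs, DMSO-referenced, negative fitting direction. Compound present from plating to DIV12; mean pairwise correlation per well integrated over DIV5–12 recordings by trapezoidal AUC.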

[16] = UKN2_HCS_IMR90_neural_migration: University of Konstanz (UKN) Leist Lab Neural Crest Cell Migration Assay in human induced IMR90 Pluripotent Stem Cells (UKN2) (AID 2284204); conditions: actives raise or lower the signal
Summary of the method: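 Using a 96-well stopper format with PLO/laminin/fibronectin coating, neural crest cells from iPSC migrate in cytokine-supplemented N2-S medium; after 24 h, chemicals are applied for a further 24 h, then cells are imaged after dye staining.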

[17] = IUF_NPC1b_proliferation_BrdU_72hr: Leibniz Research Institute for Environmental Medicine (IUF) 72-hour Neural Progenitor Cell Bromodeoxyuridine (BrdU) Proliferation Assay (NPC1b) (AID 2284207)
Summary of the method: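 Neural progenitor spheres of human fetal origin are treated for three days; BrdU added for the last 16 h is quantified by luminescence ELISA, with DMSO as baseline and EGF/FGF omission as positive control.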

[18] = IUF_NPC1a_proliferation_area_72hr: Leibniz Research Institute for Environmental Medicine (IUF) 72-hour Neural Progenitor Cell Proliferation Area Assay (NPC1a) (AID 2284208)
Summary of the method: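 hNPC spheres (human fetal cortex, GW 16-19), one per poly-Hema U-bottom well; EGF+FGF medium; dosed day 0, no re-dosing; 72 h, 37C, 5% CO2; phase-contrast sphere area; DMSO = baseline; minus-GF = positive ctrl.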

[19] = IUF_NPC1_viability_72hr: Viability Assessment at 72 hours in the Leibniz Research Institute for Environmental Medicine (IUF) Neural Progenitor Cell Proliferation Assay (NPC1) (AID 2284209)
Summary of the method: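 Alamar blue fluorescence (RFU) after 72 h exposure, normalized to DMSO baseline. hNPC spheres from GW 16-19 fetal cortex, single sphere per well in growth-factor medium; no compound renewal.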

[20] = CCTE_Mundy_HCI_Cortical_Synap_Neur_Matur_NeuriteSpotCountPerNeuriteLength: CCTE's Synaptogenesis and Neurite Maturation Assay in rat cortical cells for Neurite Spot Count per Neurite Length, Mundy Lab (AID 2284210)
Summary of the method: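 Neurite-associated synapse density (synaptophysin puncta per unit neurite length) is measured by fluorescence high-content imaging in rat cortical cultures treated from DIV 7 and fixed at DIV 12, with DMSO as negative control.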

[21] = CCTE_Mundy_HCI_Cortical_Synap_Neur_Matur_BPCount: CCTE's Synaptogenesis and Neurite Maturation Assay in rat cortical cells for Branch Point Count, Mundy Lab (AID 2284211)
Summary of the method: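 In this multiplexed morphology assay, cortical cells from rat receive chemicals at DIV 7 and are fixed at DIV 12, then immunostained and imaged; branch points are counted, with DMSO as baseline.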

[22] = CCTE_Mundy_HCI_Cortical_NOG_NeuriteCount: CCTE's Neurite Outgrowth Assay in rat cortical cells for Neurite Count, Mundy Lab (AID 2284212);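 also: cells fixed about two days after chemical exposure began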
Summary of the method: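 Rat cortical primary cells; compound added 2 h post-plating, 1/10 dilution of working solution. Anti-betaIII-tubulin/AF488 ICC; ArrayScan neurite count vs DMSO.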

[23] = CCTE_Mundy_HCI_Cortical_Synap_Neur_Matur_NeuriteLength: CCTE's Synaptogenesis and Neurite Maturation Assay in rat cortical cells for Neurite Length, Mundy Lab (AID 2284214)
Summary of the method: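 Read-out: high-content imaging of MAP2-labelled neurites, with synaptophysin and Hoechst co-stain, in rat cortical cultures fixed at DIV 12. Activity fitted in positive direction relative to DMSO baseline.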

[24] = CCTE_Mundy_HCI_Cortical_Synap_Neur_Matur_NeuriteSpotCountPerNeuron: CCTE's Synaptogenesis and Neurite Maturation Assay in rat cortical cells for Neurite Spot Count per Neuron Count, Mundy Lab (AID 2284215)
Summary of the method: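 Read-out: neurite-associated synaptophysin puncta per neuron, imaged by high-content analysis after MAP2, synaptophysin and Hoechst staining. Rat primary cortical cultures, dosed DIV 7 through DIV 12; DMSO served as baseline.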

SMILES: CC(=O)N[C@@H](CC(=O)O)C(=O)O
- outcome [1]: inactive
- outcome [2]: inactive
- outcome [3]: inactive
- outcome [4]: inactive
- outcome [5]: inactive
- outcome [6]: inactive
- outcome [7]: inactive
- outcome [8]: inactive
- outcome [9]: inactive
- outcome [10]: inactive
- outcome [11]: inactive
- outcome [12]: inactive
- outcome [13]: inactive
- outcome [14]: inactive
- outcome [15]: inactive
- outcome [16]: inactive
- AC50 [17]: 11.7 µM (active)
- outcome [18]: inactive
- outcome [19]: inactive
- outcome [20]: inactive
- outcome [21]: inactive
- outcome [22]: inactive
- outcome [23]: inactive
- outcome [24]: inactive
